Screening results: PubChem, National Center for Advancing Translational Sciences (NCATS)
BRCT PPI green: blocks human BRCA1 BRCT binding to phosphopeptide, green readout; P38398; AID 875; BRCA1 BRCT-phosphopeptide binding, green fluorescence polarization; 0.05% of 75,000 active; Potency, µM (titrated, usually from 76.9 µM), inactives show at the top dose activity change, negative = inhibition, most hits filed as inhibitors;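 further: potency means the concentration at half of the fitted maximal effect; plate controls were peptide without protein for full effect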
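Compounds were incubated for 12 min at room temperature with a complex of 100 nM fluorescein-tagged pBACH1 decapeptide and 250 nM His-tagged BRCT protein. Buffer was phosphate pH 7.3 with EDTA, DTT and Tween 20. Disruption of binding lowers the polarization signal.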
ALOX15 inhib: blocks human 15-lipoxygenase activity; Potency, µM (titrated, usually from 57.1 µM), inactives show at the top dose activity change, negative = inhibition, actives largely listed as inhibitors; AID 887; P16050; 1.4% of 74,000 active; purified 15hLO-1, xylenol orange hydroperoxide absorbance; further: potency means the concentration at half of the fitted maximal effect; on the % scale 0 is the no-effect control and ±100 the full control effect; nearly all actives have a fitted effect of over 55% in size
Target sequence (P16050 whole entry, looked up): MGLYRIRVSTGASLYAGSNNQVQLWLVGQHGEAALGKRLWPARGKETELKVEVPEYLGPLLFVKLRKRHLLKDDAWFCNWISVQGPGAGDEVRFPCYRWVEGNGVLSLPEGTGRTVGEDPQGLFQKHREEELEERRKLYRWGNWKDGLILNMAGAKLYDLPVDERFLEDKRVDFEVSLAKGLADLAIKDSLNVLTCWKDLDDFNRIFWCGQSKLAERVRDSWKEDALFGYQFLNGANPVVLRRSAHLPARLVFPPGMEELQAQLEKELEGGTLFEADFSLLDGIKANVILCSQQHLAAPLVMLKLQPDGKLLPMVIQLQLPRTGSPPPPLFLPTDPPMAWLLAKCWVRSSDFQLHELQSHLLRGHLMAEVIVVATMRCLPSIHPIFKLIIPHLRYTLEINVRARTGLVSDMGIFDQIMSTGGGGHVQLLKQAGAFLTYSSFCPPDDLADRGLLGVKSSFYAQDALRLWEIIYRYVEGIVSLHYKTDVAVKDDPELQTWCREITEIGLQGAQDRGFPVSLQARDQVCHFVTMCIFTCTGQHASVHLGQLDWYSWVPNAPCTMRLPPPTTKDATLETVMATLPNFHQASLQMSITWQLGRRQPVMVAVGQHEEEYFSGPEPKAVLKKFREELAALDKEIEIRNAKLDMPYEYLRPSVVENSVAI
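Purified human 15hLO-1 (40 nM) in 25 mM Hepes pH 7.5, 0.01% Triton X-100, preincubated 15 min RT with compound, then 50 uM arachidonic acid for 6 min. Hydroperoxide read by ferrous/xylenol orange, 30 min; 573/405 nm absorbance ratio gave progress.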
BRCT PPI red: inhibitors of human BRCA1 BRCT-phosphoprotein interaction (red fluorophore). BRCT-phosphopeptide binding, red fluorescence polarization. AID 892. P38398. 0.03% of 75,000 active. Potency, µM (titrated, usually from 76.9 µM), inactives show top-dose activity change, negative = inhibition, most hits filed as inhibitors; further: on the % scale 0 is the no-effect control and ±100 the full control effect
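Rhodamine-labelled pBACH1 10-mer (100 nM) bound to BRCT domain (100 nM) at pH 7.3; compounds incubated 12 min room temperature, polarization read. Free peptide defines full inhibition; unlabelled decapeptide titrated as control.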
ALOX15B inhib: blocks human 15-lipoxygenase 2 activity | O15296 | purified 15hLO-2, xylenol orange hydroperoxide absorbance | Potency, µM (titrated, usually from 57.1 µM), without a hit: top-dose activity change, negative = inhibition, usual class: inhibitors | 0.56% of 110,000 active; further: potency means the concentration at half of the fitted maximal effect; on the % scale 0 is the no-effect control and ±100 the full control effect; nearly all actives have a fitted effect of over 60% in size
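Screening format was qHTS against 50 nM purified 15hLO-2 in Hepes pH 7.5 with detergent. Activity follows hydroperoxide formation from 45 uM arachidonic acid, measured as 573:405 nm absorbance ratio of the ferric-xylenol orange complex.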
YjeE inh: inhibitors of E. coli YjeE (TsaE); AID 605; P0AF67; Potency, µM; 0.05% of 71,000 active; purified YjeE enzyme, qHTS inhibition assay
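Purified YjeE (10 uM) with BODIPY Texas Red-labeled ADP probe (2 uM); compounds pin-transferred, 15 min at room temperature. Binding inhibition read as decreased fluorescence polarization; ADP titration as control.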
Pol III holo inh: blocks replication by bacterial DNA polymerase III holoenzyme. 0.25% of 71,000 active. reconstituted DNA polymerase III holoenzyme replication, biochemical. Potency, µM (highest dose often 57.1 µM), for the others: at the highest dose activity change, negative = inhibition. AID 603; further: potency means the concentration at half of the fitted maximal effect; on the % scale 0 is the no-effect control and ±100 the full control effect
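Reconstituted *E. coli* holoenzyme (0.35 nM Pol III, 1 nM beta, 154 nM SSB, 2 nM primase) was preincubated with compound for 15 min at RT. Synthesis on 1.4 nM ssM13Gori ran 35 min, then was stopped with PicoGreen/EDTA and read as dsDNA fluorescence.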
The depositor's hits bear a star; i = inactive; ? = inconclusive; / = not tested or not shown; [ ] = another dose, or the depositor's remark. The full list was thinned out, with hits kept by preference. The call rests on the fitted dose curve; in most records, active means well fitted curve in the direction sought with a large enough effect; inconclusive means small, poorly fitted or top-dose-only effect, or another doubt; inactive means no such curve, though single readings can be large; an effect the other way counts as inactive or inconclusive.

SMILES	BRCT PPI green	ALOX15 inhib	BRCT PPI red	ALOX15B inhib	YjeE inh	Pol III holo inh
CCOc1ccc(CNc2ccc(N3CCCC3)cc2)cc1	2%	3.2µM*	-3%	5µM*	i	-7%
CC1=C(C(=O)OCc2ccccc2)C(c2ccc(C3CCCCC3)cc2)NC(=O)N1CCCCCC(=O)O (stereo not drawn)	-1%	-30%	0%	25µM*	i	-1%
COc1ccccc1NC(=O)N(Cc1ccco1)Cc1cc2cc(C)cc(C)c2[nH]c1=O	4%	10µM*	1%	8%	i	-3%
CCOC(=O)c1c(C)n(-c2ccc(C)cc2)c2c(C(C(C)=O)C(=O)O)c(Br)c(O)c(O)c12 (stereo not drawn)	/	/	/	-29%	/	/
CCN(CC)[C@@H](C)CN1c2ccccc2Sc2ccccc21	-6%[34.4 µM]	13µM*	1%[34.4 µM]	13µM*	i	-5%[25.6 µM]
FC(F)(F)c1cc(CO[C@@H]2CCCN[C@H]2c2ccccc2)cc(C(F)(F)F)c1	-1%	-9%	0%	33%	i	3%
C[C@]12C=CC(=O)C=C1CC[C@@H]1[C@H]3C[C@@H](O)[C@](O)(C(=O)CO)[C@]3(C)C[C@H](O)[C@]12F	/	/	/	/	i	-3%
CCC(C)C1NC(=O)C(CCNCS(=O)(=O)O)NC(=O)C(NC(=O)C(CCNCS(=O)(=O)O)NC(=O)C(NC(=O)C(CCNCS(=O)(=O)O)NC(=O)CCCCC(C)C)C(C)O)CCNC(=O)C(C(C)O)NC(=O)C(CCNCS(=O)(=O)O)NC(=O)C(CCNCS(=O)(=O)O)NC(=O)C(C(C)CC)NC1=O (stereo not drawn)	0%[3.08 µM]	3.2µM*	3%	4µM*	/	/
Cc1ccc2[nH]c(=S)cc(C)c2c1	0%	3.2µM*	0%	13µM*	i	-4%
CN(C)Cc1ccccc1-c1cc(-n2ccnc2)ncn1	-3%	13µM*	0%	23%	i	-1%
N#C/C(C(N)=O)=c1/ccc2c(c1)N1C3=C(CCCC3)CC3CCCCC31N=2 (stereo not drawn)	-1%	-17%	-1%	?	40µM*	1%
COc1ccc(-n2cnnc2SCc2ncc(-c3ccccc3)o2)cc1	3%	10%	-3%	-2%	i	5µM*
C=CCOc1ccc2cccc(/C=N/NC(=O)c3cc4cc([N+](=O)[O-])ccc4s3)c2c1	/	/	/	10µM*	/	/
CCCCc1cc(=O)oc2cc(C)c(CN3CCCC3)c(O)c12	3%	13µM*	-5%	-2%[2.29 µM]	i	-10%
CC(C)C[C@@H](CC(=O)N[C@H](CC(=O)N[C@@H]1CCNC[C@H]1C(=O)N[C@H](CC(=O)N[C@@H](CCC(=O)O)CC(=O)O)Cc1c[nH]c2ccccc12)C(C)C)NC(=O)[C@@H]1CNCC[C@H]1N	/	/	/	/	i	-4%
N#Cc1c(-c2ccco2)c2c([nH]c1=S)CCCC2	8%	16µM*	-2%	-29%	i	-26%
c1cc(CNc2ccc(N3CCOCC3)cc2)ccn1	/	/	/	-20%	/	/
Cc1ccc2c(c1)CCCN2C(=O)Nc1ccc2c(c1)OCO2	-4%	20µM*	-1%	-6%	i	3%
NC1(C(=O)O)CCC1	-4%	-28%[25.6 µM]	-2%	22%	i	-2%
COc1ccc(N2Cc3cccc(C(=O)O)c3C2=O)cc1	-6%	-14%	-7%	-11%	i	16µM*
O=C(O)[C@H]1CCCC[C@@H]1c1c2ccc(=O)c(O)c-2oc2c(O)c(O)ccc12	-10%[15.4 µM]	?	-24%[15.4 µM]	?	i	0.32µM*
O=C(O)c1cccc2c1C(=O)N(Cc1ccncc1)C2	-1%	-26%	-1%	-3%	i	-3%
FC(F)(F)c1ccccc1-c1cncnc1NCCN1CCOCC1	0%	9%	1%	7%	i	-3%
CC(=O)O[C@@H]1C[C@]2(C)[C@H](C[C@@H](O)[C@H]3[C@@]4(C)CC[C@@H](O)[C@@H](C)[C@@H]4CC[C@@]32C)/C1=C(\CCC=C(C)C)C(=O)O	-2%	1%	-1%	-13%	i	-8%
C=CC(C)(O)CCCC(C)CCCC(C)CCCC(C)C (stereo not drawn)	-4%	10µM*	-1%	9%	i	-11%
SMILES	BRCT PPI green	ALOX15 inhib	BRCT PPI red	ALOX15B inhib	YjeE inh	Pol III holo inh
CC=C(Cl)Cl	0%	-2%	0%	-6%	i	-7%
N#C/C(=C\c1ccc[nH]1)Sc1nc2ccccc2s1	10%	16µM*	1%	-7%	i	-1%
Nc1ncnc2c1ncn2[C@@H]1O[C@@H](C(=O)NC2CC2)[C@H](O)[C@@H]1O	-3%	4%	-1%	2%	i	-3%
CC(C)C(=O)N(c1ccc2oc(=O)sc2c1)S(=O)(=O)c1cccs1	-1%	20µM*	0%	?	i	-6%
C#C[C@]1(OC(C)=O)CC[C@H]2[C@@H]3CCC4=CC(=O)CC[C@@H]4[C@H]3CC[C@@]21C	/	/	/	-30%[0.0915 µM]	/	/
CCOc1ccc(N(CC(=O)N/N=C/c2cc([N+](=O)[O-])ccc2Cl)S(C)(=O)=O)cc1	/	/	/	-5%	/	/
O=[N+]([O-])c1cccc(C2=N[C@@H](Cc3ccccc3)CO2)c1	/	/	/	-3%[0.0915 µM]	/	/
COC(=O)c1ccc2c(c1)C(C)(C)C(/C=C/c1ccc(O)cc1)=[N+]2C	/	/	/	-16%[11.4 µM]	/	/
N#Cc1cccc(NC(=O)N2CCCC3(CCN(C(=O)c4ccco4)CC3)C2)c1	-2%	?	1%	10%	i	-4%
Cc1ccc(NC(=O)Nc2cccs2)cc1	0%	25µM*	-2%	-6%	/	/
Cn1cccc1Cc1nnc(SCC(=O)Nc2cccc(F)c2)n1CCc1ccccc1	0%	?	-2%	/	i	8%
CC1=C(/C=C/C(C)=C\C=C\C(C)=C\C(=O)O)C(C)(C)CCC1	/	/	/	-13%[0.0915 µM]	/	/
[Cu].[O-]/N=C1/C(=[OH+])Nc2ccccc21.[O-]Nc1c(O)[nH]c2ccccc12	-1%[15.4 µM]	3%[11.4 µM]	0%[15.4 µM]	-7%[11.4 µM]	i	-9%[11.4 µM]
CC(C)CC(C(=O)Nc1ccc2c(c1)OCCO2)N1C(=O)c2ccccc2C1=O (stereo not drawn)	0%	-5%	0%	1%	i	-4%
CCCCCC/C=C\CCCCCCCc1cccc(O)c1C(=O)O	-3%[3.08 µM]	1.6µM*	0%	?	/	/
Cc1ccccc1NC(=O)CN1C(=O)S/C(=C\c2cccn2-c2cccc(C(=O)O)c2)C1=O	/	/	/	25µM*	/	/
O=c1cc(-c2cccc(O)c2O)oc2ccccc12	-2%	?	-1%	16µM*	i	-4%
COc1cc(OC)c(C2CC(=O)N3CN(c4ccccc4)CSC3=C2C#N)cc1OC (stereo not drawn)	-1%	?	-1%	10µM*	i	-2%
Cc1ccc2c(c1)N(CC(=O)NCC1COc3ccccc3O1)C(=O)CO2 (stereo not drawn)	1%	-5%	0%	/	i	-6%
N#CC1=C2SCN(Cc3ccccc3)CN2C(=O)CC1c1ccccc1F (stereo not drawn)	2%	?	-1%	-28%	i	-7%
